Measurements: PubChem BioAssay
Measured potencies and affinities stand elsewhere. Results filed as inconclusive are left out. Activity calls are given as the source filed them. Unless noted, the rule behind the calls is not given here.

What was measured:
[1] = inhibitors of PAX8-driven TPO luciferase reporter, dose response, RMG-I cells, cherry-pick (AID 687027;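 active = every replicate test run called active, with the signal dropping as expected and potency within twice the top valid dose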)
[2] = cytotoxicity in PAX8-dependent RMG-1 cells, dose response, cell-based, cherry-pick (AID 687029;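 active = signal drop whose fitted half-maximal concentration is at most twice the top valid dose, in every test run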;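 note: cells exposed to compound for 96 hours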)
[3] = cytotoxicity in IOSE-T80 ovarian epithelial cells, dose response, selectivity assay for PAX8 inhibitor project, cell-based, cherry-pick (AID 687032;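 active = fitted half-maximal concentration for viability loss no higher than twice the top valid dose, in every repeat run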;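 note: cells exposed to compound for 96 h before reading; 0% = neutral control wells and -100% = 2 µM mitoxantrone kill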)
[4] = inhibitors of CMV-promoter luciferase reporter, dose response, counter-screen for Pax8 inhibitor project, cell-based, HEK293, luminescence, dry powder (AID 743020;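 active = signal-lowering compounds whose fitted half-maximal concentration is at or below twice the top tested dose in every run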;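 note: HEK293 cells stably expressing the CMV luciferase reporter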)
[5] = non-specific cell cytotoxicity, dose response, cytotoxicity control for PAX8 inhibitor project, plate reader, dry powder samples (AID 743021)
[6] = HepG2 cell cytotoxicity, dose response, cytotoxicity control, cherry-picks, set 2 (AID 687002;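 active = a dose-response fit showing signal loss, with half-maximal concentration no higher than twice the top tested dose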)
[7] = HeLa cell cytotoxicity, dose response, cytotoxicity control, ATP luminescence, cherry-pick samples (AID 687004;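 active = a fitted half-maximal concentration no higher than twice the top valid tested dose, with signal falling as cells die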;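 note: 0% = neutral control median and -100% = staurosporine 10 µM control median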)
[8] = IGROV1 ovarian cancer cell cytotoxicity, dose response, PAX8 inhibitor project, plate reader, dry powder samples (AID 743043);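 note: more negative means fewer viable cells or more cytotoxicity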
[9] = NIH:OVCAR-3 ovarian cancer cell cytotoxicity, dose response, PAX8 inhibitor project, plate reader, dry powder samples (AID 743044); conditions: max activity: at 35 µM, stronger effect = lower value unless noted
[10] = IOSE-T80 ovarian epithelial cell cytotoxicity, dose response, cytotoxicity control for PAX8 inhibitor project, plate reader, dry powder samples (AID 743045);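 note: 0% = neutral control median and -100% = positive control median; more negative values mean more cell killing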
[11] = A2780 ovarian cancer cell cytotoxicity, dose response, cytotoxicity control, plate reader, dry powder samples (AID 743046);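 note: 0% = neutral control wells and -100% = cytotoxic reference compound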
[12] = cytotoxicity in OVCAR8 ovarian cancer cells, dose response, PAX8 project, cell-based, plate reader, dry powder samples (AID 743197)

COCCNC(=O)C/C(C)=N/NC(=O)C(=O)NC1CCCCC1
inactive: outcome [1] | outcome [2] | outcome [3] | outcome [4] | outcome [5]

CC1CCCC(NC(=O)COC(=O)c2ccccc2Sc2ccccc2C#N)C1C (centres undefined)
inactive: outcome [1] | outcome [2] | outcome [3] | outcome [4] | outcome [5]

CCOc1ccc2ccccc2c1/C=N\NC(=O)OC
inactive: outcome [1] | outcome [2]

COC(=O)C1=C(C)N(Cc2ccccc2)C(=S)NC1c1cccc(Br)c1 (centres undefined)
inactive: outcome [6] | outcome [7]

COc1cccc(C(=O)NC(=S)Nc2ccccc2N2CCOCC2)c1
inactive: outcome [6] | outcome [7]

Cc1csc(NC(=O)C(C)Oc2ccc(Br)cc2)n1 (centres undefined)
inactive: outcome [1] | outcome [2] | outcome [3] | outcome [4] | outcome [5]

O=C(NC(=S)Nc1ccccc1N1CCCC1)c1ccccc1[N+](=O)[O-]
inactive: outcome [6] | outcome [7]

Cc1ccc(NC(=O)C2CC(=O)N/C(=N/N=C/c3ccco3)S2)cc1C (centres undefined)
inactive: outcome [1] | outcome [2] | outcome [3] | outcome [4] | outcome [5]

O=C(CCCC(=O)OCC(Cl)=C(Cl)Cl)Nc1ccc(F)cc1
inactive: outcome [1] | outcome [2] | outcome [3] | outcome [4] | outcome [5]

CCCCNC(=O)/C(=C/c1ccccc1)NC(C)=O
inactive: outcome [1] | outcome [2] | outcome [3] | outcome [4] | outcome [5]

Cn1c(SCC(=O)c2ccccc2)nnc1-c1ccccn1
inactive: outcome [1]

Cc1ccc(C(=O)NC(=S)Nc2ccccc2N2CCCC2)cc1[N+](=O)[O-]
inactive: outcome [6] | outcome [7]

O=C(NC(=S)NCC1COc2ccccc2O1)c1ccc(Cl)cc1 (centres undefined)
inactive: outcome [6] | outcome [7]

COC(=O)C1=C(C)N(CC(C)C)C(=S)NC1c1ccc(F)cc1 (centres undefined)
inactive: outcome [6] | outcome [7]

COc1ccc(C2Nc3ccccc3C(=O)N2c2ccc(F)cc2)cc1CSc1ccccn1 (centres undefined)
inactive: outcome [1] | outcome [2]

Cc1ccc(NC(=S)N(CCCN2CCOCC2)Cc2ccccn2)cc1
inactive: outcome [1] | outcome [2] | outcome [3] | outcome [4]

Fc1ccccc1NC(=S)NCCc1cccc(Cl)c1
inactive: outcome [6] | outcome [7]

Cc1ccc(C(=O)NC(=S)Nc2ccc(N3CCOCC3)cc2)cc1
inactive: outcome [6] | outcome [7]

CN(CC(=O)Nc1cccc(F)c1)C(=O)CCCc1cccs1
inactive: outcome [1] | outcome [2] | outcome [3] | outcome [4] | outcome [5]

COc1ccc(CN2C(=O)C(CC(=O)NCCCCc3ccccc3)CC(C(=O)N3CCOCC3)=C2C)cc1 (centres undefined)
inactive: outcome [1] | outcome [2] | outcome [3] | outcome [4] | outcome [5]

O=C(CSc1ncccc1-c1nc2ccccc2[nH]1)N1CCc2ccccc21
inactive: outcome [1]

c1ccc(COc2ccc(OCCN3CCCCC3)cc2)cc1
inactive: outcome [1] | outcome [2] | outcome [3] | outcome [4] | outcome [5]

N/C(=N\OS(=O)(=O)c1cccc([N+](=O)[O-])c1)c1ccncc1
inactive: outcome [1] | outcome [2] | outcome [3] | outcome [4] | outcome [5]

Cc1ccccc1Cn1cnc2ccccc2c1=O
inactive: outcome [1] | outcome [2] | outcome [3] | outcome [4] | outcome [5]

O=C(O)CCCNC(=O)C(c1ccccc1)c1ccccc1
inactive: outcome [1] | outcome [2] | outcome [3] | outcome [4] | outcome [5]

O=[N+]([O-])c1cccnc1S(=O)(=O)c1ccccc1
inactive: activity change, negative = inhibition [1] -21.1% [at 8 µM]

COCC(=O)Nc1ccc2c(c1)C(=O)N(C)C[C@H](OC)[C@@H](C)CN(C(=O)c1ccccc1)[C@@H](C)CO2
inactive: outcome [6] | outcome [7]

CCOc1ccc2c(CC)cc(=O)oc2c1OCC
inactive: outcome [1] | outcome [2] | outcome [3] | outcome [4] | outcome [5]

COc1ccccc1NC(=S)NCc1ccc(Cl)cc1
inactive: outcome [6] | outcome [7]

CO[C@@H]1CN(C)C(=O)c2cc(NC(=O)c3ccccc3F)ccc2OC[C@@H](C)N(CC2CC2)C[C@@H]1C
inactive: outcome [1] | outcome [2] | outcome [3] | outcome [4] | outcome [5] | outcome [8] | max activity [9] 9.58% [at 0.5 µM, stronger effect = lower value] | outcome [10] | outcome [11] | outcome [12]

COc1cccc(-c2ccc(C3[C@@H]4CN(Cc5cccc(F)c5)C[C@H]3N4)cc2)c1 (some centres undefined)
inactive: outcome [1] | outcome [2] | outcome [3] | outcome [4] | outcome [5] | outcome [11] | outcome [12]

CC=Cc1ccc2n(c1=O)C[C@H]1[C@H](CO)[C@@H](C(=O)NC3CCC3)N(CC)[C@@H]21 (mixture of isomers)
inactive: outcome [1] | outcome [2] | outcome [3] | outcome [4] | outcome [5] | outcome [8] | max activity [9] 9.45% | outcome [10] | outcome [11] | outcome [12]

C[C@H]1CN([C@@H](C)CO)C(=O)c2cccc(NC(=O)Nc3cccc4ccccc34)c2O[C@H]1CN(C)CC1CC1
inactive: outcome [1] | outcome [2] | outcome [3] | outcome [4] | outcome [5] | outcome [8] | max activity [9] -29.9% | outcome [10] | outcome [11] | outcome [12]

O=C(NC1CCCCC1)C(c1ccc(F)cc1)N(Cc1ccco1)C(=O)CN1C(=O)c2ccccc2S1(=O)=O (centres undefined)
inactive: outcome [1] | outcome [2] | outcome [3] | outcome [4] | outcome [5]

COc1ccc(-c2cn(CC[C@H]3CC[C@@H](NC(=O)Cc4ccccn4)[C@H](CO)O3)nn2)cc1
inactive: outcome [1] | outcome [2] | outcome [3] | outcome [4] | outcome [5] | outcome [8] | max activity [9] 35.1% [at 2.1 µM, stronger effect = lower value] | outcome [10] | outcome [12]

C[C@H]1CCCCO[C@@H](CN(C)Cc2ccc(C(=O)O)cc2)[C@@H](C)CN([C@@H](C)CO)C(=O)c2cc(NS(=O)(=O)c3ccc(Cl)cc3)ccc2O1
inactive: outcome [1] | outcome [2] | outcome [3] | outcome [4] | outcome [5] | outcome [8] | max activity [9] 4.48% | outcome [10] | outcome [11] | outcome [12]

CN1[C@@H]2Cn3c(ccc(-c4ccccc4)c3=O)[C@H]1[C@@H](C(=O)NC1CCCCC1)[C@@H]2CO
inactive: outcome [1] | outcome [2] | outcome [3] | outcome [4] | outcome [5] | outcome [8] | max activity [9] -24.4% | outcome [10] | outcome [11] | outcome [12]

Cc1ccc(-c2ccc([C@@H]3[C@@H]4CN(Cc5ccccc5F)C[C@H]3N4)cc2)cc1
inactive: outcome [1] | outcome [2] | outcome [3] | outcome [4] | max activity [9] -28% | outcome [10] | outcome [12]
